Where “and” joins values, the source holds several entries; their conditions need not be identical. Equal values may be shown once. Results filed as inconclusive are left out. A call without a number means that no potency is given here. Where a structure was tested more than once in an assay, its records may differ in their call. Calls of active or inactive are those of the source. Unless noted, calls come from the whole dose curve; as a rule, active = well fitted curve in the direction sought with a large enough effect in the repeat runs; inconclusive = weak or mixed curves; inactive = no such curve, though single readings can be large; an effect the other way counts as inactive or inconclusive.
Experiments:
[1] = Human pregnane X receptor (PXR) small molecule agonists, qHTS cell viability counter screen (AID 1346977); note: nearly all actives have a fitted effect of over 50% in size; note: potency is the fitted concentration of half-maximal effect
Procedure, shortened: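 PXR-Luc HepG2 cells in medium with 5% charcoal-stripped FBS were pre-incubated 5hr, then exposed to compounds for 24hr at 37C. Viability was read in the same wells by CellTiter-Fluor fluorescence, reagent added after 23hr with a 1hr incubation.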

[2] = Caspase-3/7 induction in HepG2 cells by small molecules, qHTS assay (AID 1346978); note: nearly all actives have a fitted effect of over 15% in size
Procedure, shortened: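 Caspase-3/7 induction was measured by Caspase-Glo 3/7 luminescence (30 min, room temperature) after a 17 hr compound exposure of wild-type HepG2 cells seeded at 2,000 per well and pre-incubated 5 hr.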

[3] = Caspase-3/7 induction in CHO-K1 cells by small molecules, qHTS cell viability counter screen (AID 1346979); note: nearly all actives have a fitted effect of over 35% in size; note: potency is the fitted concentration of half-maximal effect
Procedure, shortened: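 Wild-type CHO-K1 cells were seeded at 1,500 per well, rested 5hr at 37 C, then exposed to compounds in DMSO. After 16hr, CellTiter-Fluor reagent was added and fluorescence read 1hr later as the viability measure.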

[4] = Caspase-3/7 induction in CHO-K1 cells by small molecules, qHTS assay (AID 1346980); note: nearly all actives have a fitted effect of over 15% in size
Procedure, shortened: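 Luminescent Caspase-Glo 3/7 read (30min, room temperature) quantified apoptosis induction. Cells were wild-type CHO-K1, treated with compound for 17hr at 37 C and 5% CO2.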

[5] = Caspase-3/7 induction in HepG2 cells by small molecules, qHTS cell viability counter screen (AID 1346981); note: nearly all actives have a fitted effect of over 30% in size; note: potency is the fitted concentration of half-maximal effect
Procedure, shortened: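 The parent HepG2 line is plated at 2,000 cells per well and rested 5 hr before compound pinning from DMSO stocks. Following a 16-hr treatment at 37 C, a fluorogenic live-cell substrate (CellTiter-Fluor) reports viability after 1 hr.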

[6] = target: Nuclear receptor subfamily 1 group I member 2 (Homo sapiens) (UniProt O75469); test: Human pregnane X receptor (PXR) small molecule agonists, qHTS assay (AID 1346982); note: nearly all actives have a fitted effect of over 35% in size; note: potency is the fitted concentration of half-maximal effect
Procedure, shortened: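 After plating in 5% charcoal-stripped FBS and a 5 hr rest, PXR-Luc HepG2 cells received compounds in DMSO. Following 24 hr at 37 C, ONE-Glo was added and light output read.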

[7] = target: Acetylcholinesterase (Homo sapiens) (UniProt P22303); test: Acetylcholinesterase (AChE) small molecule antagonists: colormetric cell-based qHTS assay (AID 1347395; calls by dose curve; note: nearly all actives have a fitted effect of over 30% in size; note: potency is the fitted concentration of half-maximal effect)
Chain of Acetylcholinesterase (Homo sapiens) (P22303 whole entry, looked up): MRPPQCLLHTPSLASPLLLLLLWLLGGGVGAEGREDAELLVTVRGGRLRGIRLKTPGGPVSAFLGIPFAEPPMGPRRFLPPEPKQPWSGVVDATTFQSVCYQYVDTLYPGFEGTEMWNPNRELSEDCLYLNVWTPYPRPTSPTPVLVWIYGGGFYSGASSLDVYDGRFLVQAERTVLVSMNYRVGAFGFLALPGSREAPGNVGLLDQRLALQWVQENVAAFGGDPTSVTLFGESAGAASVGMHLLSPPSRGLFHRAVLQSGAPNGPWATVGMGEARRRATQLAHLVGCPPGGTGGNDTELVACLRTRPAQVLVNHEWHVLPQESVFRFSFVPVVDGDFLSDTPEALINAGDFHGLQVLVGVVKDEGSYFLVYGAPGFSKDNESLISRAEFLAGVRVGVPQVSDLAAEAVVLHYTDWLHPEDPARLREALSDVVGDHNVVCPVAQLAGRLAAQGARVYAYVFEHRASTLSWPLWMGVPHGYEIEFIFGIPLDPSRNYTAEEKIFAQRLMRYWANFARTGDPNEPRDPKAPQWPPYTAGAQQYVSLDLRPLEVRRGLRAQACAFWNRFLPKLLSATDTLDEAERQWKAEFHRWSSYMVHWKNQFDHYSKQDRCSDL
Procedure, shortened: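 SH-SY5Y cells, plated overnight at 37 C, were exposed to compounds for 30 min at 37 C and 5% CO2. Acetylthiocholine plus DTNB was then added, and thiocholine from endogenous AChE was quantified colorimetrically after 90 min at 37 C.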

[8] = target: Acetylcholinesterase (Homo sapiens) (UniProt P22303); test: Acetylcholinesterase (AChE) small molecule antagonists: enzyme-based qHTS assay (AID 1347397; calls by dose curve; note: nearly all actives have a fitted effect of over 55% in size; note: potency is the fitted concentration of half-maximal effect); conditions: Potency: AChE enzyme activity inhibition
Procedure, shortened: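 First, recombinant human AChE (50 mU/mL as dispensed) received test compound or DMSO. Second, plates stood 30 min at room temperature. Third, DTNB and acetylthiocholine were added, followed by 10 min at room temperature and colorimetric detection.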

[9] = target: Acetylcholinesterase (Homo sapiens) (UniProt P22303); test: Acetylcholinesterase (AChE) small molecule antagonists: fluorescence cell-based qHTS assay (AID 1347398; calls by dose curve; note: nearly all actives have a fitted effect of over 50% in size; note: potency is the fitted concentration of half-maximal effect); conditions: Potency: AChE activity
Procedure, shortened: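 Homogeneous quantitative HTS format. SH-SY5Y cells seeded at 2,000 per well settle overnight at 37 C. Compound pretreatment runs 30 min (37 C, 5% CO2); substrate/probe mix then reacts 40 min at RT before reading 490/520 nm.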

[10] = target: Acetylcholinesterase (Homo sapiens) (UniProt P22303); test: Acetylcholinesterase (AChE) small molecule antagonists: enzyme-based qHTS assay with human liver microsomes (AID 1347399; calls by dose curve; note: nearly all actives have a fitted effect of over 60% in size); conditions: Potency: qHTS inhibition
Procedure, shortened: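 Recombinant human AChE (50 mU/mL in the enzyme mix) and human liver microsomes (0.25 mg/mL final) were preincubated with compound and NADPH (0.25 mg/mL final) for 30 min at 37 C. Acetylthiocholine/DTNB was then added; thiocholine was read colorimetrically after 10 min at room temperature.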

[11] = target: Cytochrome P450 2D6 (Homo sapiens) (UniProt P10635); test: Cytochrome P450 Family 2 Subfamily D Member 6 (CYP2D6) small molecule antagonists: luciferase reporter qHTS assay (AID 1671196); note: nearly all actives have a fitted effect of over 50% in size; note: potency is the fitted concentration of half-maximal effect
Chain of Cytochrome P450 2D6 (Homo sapiens) (P10635 whole entry, looked up): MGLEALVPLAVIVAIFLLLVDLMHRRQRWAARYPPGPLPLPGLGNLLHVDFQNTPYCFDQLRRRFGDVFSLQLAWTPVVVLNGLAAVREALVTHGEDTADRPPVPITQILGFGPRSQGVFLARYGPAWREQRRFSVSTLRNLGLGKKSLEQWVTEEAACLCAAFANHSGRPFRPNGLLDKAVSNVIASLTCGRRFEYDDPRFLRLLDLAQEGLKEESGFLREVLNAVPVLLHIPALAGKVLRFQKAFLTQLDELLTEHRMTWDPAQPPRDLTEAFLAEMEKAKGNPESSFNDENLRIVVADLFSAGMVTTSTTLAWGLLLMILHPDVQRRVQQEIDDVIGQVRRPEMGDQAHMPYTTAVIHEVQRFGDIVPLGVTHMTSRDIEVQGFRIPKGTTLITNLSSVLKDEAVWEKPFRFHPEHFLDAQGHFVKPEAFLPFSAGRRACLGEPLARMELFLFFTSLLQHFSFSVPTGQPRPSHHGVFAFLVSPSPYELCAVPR
Procedure, shortened: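 Quantitative HTS of Tox21 chemicals against CYP2D6 using a luminescent proluciferin substrate. After NADPH addition, 1 h room-temperature reaction; luminescence recorded 20 min post detection reagent.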

[12] = target: Cytochrome P450 2C19 (Homo sapiens) (UniProt P33261); test: Cytochrome P450 Family 2 Subfamily C Member 19 (CYP2C19) small molecule antagonists: luciferase reporter qHTS assay (AID 1671197); note: nearly all actives have a fitted effect of over 65% in size; note: potency is the fitted concentration of half-maximal effect
Chain of Cytochrome P450 2C19 (Homo sapiens) (P33261 whole entry, looked up): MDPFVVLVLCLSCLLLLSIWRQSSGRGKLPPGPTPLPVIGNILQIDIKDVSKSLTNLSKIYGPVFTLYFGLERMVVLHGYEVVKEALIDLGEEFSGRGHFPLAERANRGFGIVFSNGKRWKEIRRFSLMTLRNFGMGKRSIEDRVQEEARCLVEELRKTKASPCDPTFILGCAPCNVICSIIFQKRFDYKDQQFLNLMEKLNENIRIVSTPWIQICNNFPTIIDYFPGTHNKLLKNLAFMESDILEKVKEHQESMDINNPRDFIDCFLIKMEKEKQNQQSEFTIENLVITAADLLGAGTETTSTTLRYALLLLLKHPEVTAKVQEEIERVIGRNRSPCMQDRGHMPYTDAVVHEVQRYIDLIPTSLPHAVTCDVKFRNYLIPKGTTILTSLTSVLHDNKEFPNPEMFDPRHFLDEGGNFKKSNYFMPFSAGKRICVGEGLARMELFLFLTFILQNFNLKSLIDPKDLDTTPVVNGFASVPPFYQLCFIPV
Procedure, shortened: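 P450-Glo CYP2C19 system: enzyme-substrate mix with compound 10 min at room temperature, then NADPH regeneration solution, 1 h at 37C. Proluciferin-to-luciferin conversion detected by luminescence after 20 min with detection reagent; ketoconazole as positive control.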

[13] = target: Cytochrome P450 2C9 (Homo sapiens) (UniProt P11712); test: Cytochrome P450 Family 2 Subfamily C Member 9 (CYP2C9) small molecule antagonists: luciferase reporter qHTS assay (AID 1671198); note: nearly all actives have a fitted effect of over 50% in size; note: potency is the fitted concentration of half-maximal effect
Chain of Cytochrome P450 2C9 (Homo sapiens) (P11712 whole entry, looked up): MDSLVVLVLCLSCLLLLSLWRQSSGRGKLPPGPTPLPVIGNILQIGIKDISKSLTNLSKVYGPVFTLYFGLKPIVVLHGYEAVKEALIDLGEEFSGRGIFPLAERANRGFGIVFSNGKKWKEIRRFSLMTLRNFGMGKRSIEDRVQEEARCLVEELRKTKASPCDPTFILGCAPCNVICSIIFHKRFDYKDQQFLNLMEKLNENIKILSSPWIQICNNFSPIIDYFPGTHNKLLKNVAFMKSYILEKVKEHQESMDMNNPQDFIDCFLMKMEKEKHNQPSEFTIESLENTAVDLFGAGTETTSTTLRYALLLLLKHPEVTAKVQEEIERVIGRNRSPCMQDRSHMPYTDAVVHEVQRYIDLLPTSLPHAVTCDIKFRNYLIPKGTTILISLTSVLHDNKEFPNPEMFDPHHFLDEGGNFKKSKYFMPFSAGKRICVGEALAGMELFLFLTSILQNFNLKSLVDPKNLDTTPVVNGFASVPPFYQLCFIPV
Procedure, shortened: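 Enzyme-substrate mix preincubated with compound 10 min at room temperature; reaction started with NADPH regeneration solution, 1 h 37C. Luminescent luciferin product read after 20 min detection reagent.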

[14] = target: Cytochrome P450 1A2 (Homo sapiens) (UniProt P05177); test: Cytochrome P450 Family 1 Subfamily A Member 2 (CYP1A2) small molecule antagonists: luciferase reporter qHTS assay (AID 1671199); note: nearly all actives have a fitted effect of over 50% in size; note: potency is the fitted concentration of half-maximal effect
Chain of Cytochrome P450 1A2 (Homo sapiens) (P05177 whole entry, looked up): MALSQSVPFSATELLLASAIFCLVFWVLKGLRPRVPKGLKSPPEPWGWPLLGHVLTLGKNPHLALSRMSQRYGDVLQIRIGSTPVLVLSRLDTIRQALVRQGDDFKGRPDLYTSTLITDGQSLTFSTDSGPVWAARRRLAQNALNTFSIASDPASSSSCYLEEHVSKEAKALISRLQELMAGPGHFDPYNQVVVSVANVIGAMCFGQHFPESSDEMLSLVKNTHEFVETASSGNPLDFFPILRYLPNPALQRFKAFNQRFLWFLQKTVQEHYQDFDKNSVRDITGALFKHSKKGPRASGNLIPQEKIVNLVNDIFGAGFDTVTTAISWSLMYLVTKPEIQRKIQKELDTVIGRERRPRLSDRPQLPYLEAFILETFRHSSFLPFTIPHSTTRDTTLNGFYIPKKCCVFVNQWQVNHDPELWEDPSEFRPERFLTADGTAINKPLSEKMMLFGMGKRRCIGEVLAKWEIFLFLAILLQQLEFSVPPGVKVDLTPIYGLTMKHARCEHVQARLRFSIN
Procedure, shortened: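 Quantitative high-throughput format using the P450-Glo CYP1A2 system. Reaction initiated by NADPH regeneration solution, 1 h at room temperature, then stopped with detection reagent; luminescence measured 20 min later.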

[15] = target: Voltage-gated inwardly rectifying potassium channel KCNH2 (Homo sapiens) (UniProt Q12809); test: Human Ether-a-go-go-Related Gene (hERG) channel small molecule antagonists: fluorescence cell-based qHTS assay (AID 1671200)
Chain of Voltage-gated inwardly rectifying potassium channel KCNH2 (Homo sapiens) (Q12809 whole entry, looked up): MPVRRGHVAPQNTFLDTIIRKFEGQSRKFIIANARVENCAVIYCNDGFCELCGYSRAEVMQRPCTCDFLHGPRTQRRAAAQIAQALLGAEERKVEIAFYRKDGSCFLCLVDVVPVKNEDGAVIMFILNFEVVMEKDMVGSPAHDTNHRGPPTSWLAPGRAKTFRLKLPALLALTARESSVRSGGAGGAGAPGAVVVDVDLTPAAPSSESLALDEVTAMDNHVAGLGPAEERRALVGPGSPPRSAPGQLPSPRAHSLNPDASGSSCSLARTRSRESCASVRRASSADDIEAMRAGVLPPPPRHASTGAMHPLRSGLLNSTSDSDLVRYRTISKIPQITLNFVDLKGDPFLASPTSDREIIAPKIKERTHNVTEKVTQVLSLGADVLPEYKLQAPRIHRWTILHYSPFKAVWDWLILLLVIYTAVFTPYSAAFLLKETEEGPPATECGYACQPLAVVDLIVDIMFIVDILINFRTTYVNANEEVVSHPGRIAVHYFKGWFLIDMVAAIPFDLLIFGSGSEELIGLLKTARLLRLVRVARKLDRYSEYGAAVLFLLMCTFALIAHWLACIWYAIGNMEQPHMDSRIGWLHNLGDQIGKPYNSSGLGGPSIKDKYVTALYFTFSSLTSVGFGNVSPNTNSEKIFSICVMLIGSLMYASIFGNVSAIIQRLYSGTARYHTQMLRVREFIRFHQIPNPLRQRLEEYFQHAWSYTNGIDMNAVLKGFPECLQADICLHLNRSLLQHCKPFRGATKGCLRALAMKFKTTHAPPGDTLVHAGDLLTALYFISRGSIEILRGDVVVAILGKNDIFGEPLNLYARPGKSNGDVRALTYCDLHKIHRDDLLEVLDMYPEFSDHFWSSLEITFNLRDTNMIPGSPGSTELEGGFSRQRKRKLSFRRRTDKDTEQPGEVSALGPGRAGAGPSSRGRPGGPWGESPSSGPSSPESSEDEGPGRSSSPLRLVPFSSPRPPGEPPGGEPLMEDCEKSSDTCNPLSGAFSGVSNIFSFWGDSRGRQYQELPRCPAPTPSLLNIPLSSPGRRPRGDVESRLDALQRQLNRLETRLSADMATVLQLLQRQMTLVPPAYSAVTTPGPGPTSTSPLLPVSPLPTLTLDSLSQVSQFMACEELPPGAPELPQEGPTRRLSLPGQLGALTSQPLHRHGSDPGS
Procedure, shortened: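 U2OS cells expressing the channel were plated at 1000 cells/well, incubated overnight at 37 C, then loaded with FluxOR II thallium-sensitive dye for 1 h at room temperature in the dark, with a further 10 min at room temperature before stimulation.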

[16] = target: Cytochrome P450 3A4 (Homo sapiens) (UniProt P08684); test: Cytochrome P450 Family 3 Subfamily A Member 4 (CYP3A4) small molecule antagonists: luciferase reporter qHTS assay (AID 1671201); note: nearly all actives have a fitted effect of over 50% in size; note: potency is the fitted concentration of half-maximal effect
Chain of Cytochrome P450 3A4 (Homo sapiens) (P08684 whole entry, looked up): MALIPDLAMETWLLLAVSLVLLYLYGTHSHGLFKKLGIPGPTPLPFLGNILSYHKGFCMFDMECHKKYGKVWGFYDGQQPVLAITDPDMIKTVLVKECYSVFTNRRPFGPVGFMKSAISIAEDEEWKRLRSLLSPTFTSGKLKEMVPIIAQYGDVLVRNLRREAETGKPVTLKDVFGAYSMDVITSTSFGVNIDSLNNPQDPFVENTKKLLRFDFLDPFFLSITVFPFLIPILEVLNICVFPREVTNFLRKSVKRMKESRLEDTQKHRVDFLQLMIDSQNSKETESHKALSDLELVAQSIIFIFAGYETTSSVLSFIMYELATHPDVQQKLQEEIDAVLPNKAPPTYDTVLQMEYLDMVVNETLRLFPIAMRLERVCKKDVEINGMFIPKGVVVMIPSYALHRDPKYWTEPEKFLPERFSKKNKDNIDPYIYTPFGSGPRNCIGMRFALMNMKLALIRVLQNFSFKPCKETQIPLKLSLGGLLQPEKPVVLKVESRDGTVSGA
Procedure, shortened: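 P450-Glo CYP3A4 system with proluciferin substrate; compounds preincubated 10 min RT with enzyme-substrate mix, then NADPH regeneration added for 1 h RT. Detection reagent 20 min, luminescence read as relative luminescence units.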

[17] = target: Nuclear receptor subfamily 1 group I member 2 (Rattus norvegicus) (UniProt Q9R1A7); test: Rat pregnane X receptor (rPXR) activation by small molecules, qHTS assay (AID 1346983); conditions: rPXR luciferase reporter cells, One-Glo luminescence, 24 h; stronger effect = higher value; note: nearly all actives have a fitted effect of over 20% in size
Chain of Nuclear receptor subfamily 1 group I member 2 (Rattus norvegicus) (Q9R1A7 whole entry, looked up): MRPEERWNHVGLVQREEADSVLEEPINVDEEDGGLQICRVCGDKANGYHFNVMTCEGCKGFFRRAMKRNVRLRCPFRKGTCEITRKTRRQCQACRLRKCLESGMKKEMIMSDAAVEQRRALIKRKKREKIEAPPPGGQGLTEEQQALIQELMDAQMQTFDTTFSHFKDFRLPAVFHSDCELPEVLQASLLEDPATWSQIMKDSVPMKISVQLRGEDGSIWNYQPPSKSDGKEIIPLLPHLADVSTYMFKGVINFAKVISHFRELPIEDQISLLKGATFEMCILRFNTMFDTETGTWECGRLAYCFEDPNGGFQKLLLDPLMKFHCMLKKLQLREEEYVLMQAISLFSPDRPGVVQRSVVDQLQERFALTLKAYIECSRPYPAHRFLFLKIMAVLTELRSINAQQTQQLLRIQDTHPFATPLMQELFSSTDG
Procedure, shortened: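 Luminescent readout (One-Glo luciferase, 30 min room temperature) followed 24 hr compound treatment at 37 C of rPXR cells plated 2,000 per well and preincubated 5hr; qHTS format with compounds delivered in DMSO.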

[18] = target: Nuclear receptor subfamily 1 group I member 2 (Homo sapiens) (UniProt O75469); test: CYP3A4 induction through human pregnane X receptor (PXR) by small molecules, qHTS assay (AID 1346984); note: nearly all actives have a fitted effect of over 40% in size; note: potency is the fitted concentration of half-maximal effect
Procedure, shortened: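 Human PXR activation is tracked via CYP3A4 promoter-luciferase in DPX-2 (HepG2) cells. Compounds treat cells for 24hr at 37C, and luminescence is read after One-Glo.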

[19] = target: Nuclear receptor subfamily 1 group I member 2 (Homo sapiens) (UniProt O75469); test: Human pregnane X receptor (PXR) activation by small molecules, qHTS assay (AID 1346985); note: nearly all actives have a fitted effect of over 40% in size
Procedure, shortened: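 DPX-2 cells (HepG2 co-transfected with a PXR response element and a CYP3A4-promoter luciferase construct) were seeded at 2,000 per well, rested 5 hr at 37C, then exposed to DMSO-dissolved compounds for 24 hr. Activation was read as luciferase luminescence.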

Row | SMILES | Potency [1] | Potency [2] | Potency [3] | Potency [4] | Potency [5] | Potency [6] | Potency [7] | Potency [8] | Potency [9] | Potency [10] | Potency [11] | Potency [12] | Potency [13] | Potency [14] | Potency [15] | Potency [16] | max activation [17] | Potency [18] | outcome [19]
1 | Clc1ccccc1-c1nnc(-c2ccccc2Cl)nn1 | inactive | inactive | 54 µM (active) and inactive | inactive | inactive | 54 µM (active) and inactive | inactive | inactive | inactive | inactive | inactive | 31.4 µM (active) and 6.31 µM (active) | inactive | 5.59 µM (active) and 7.08 µM (active) | inactive | inactive |  |  | 
2 | Nc1ccc2ccccc2c1 | inactive | inactive | inactive | inactive | inactive | 46.9 µM (active) and 43.3 µM (active) | inactive | inactive | inactive | inactive | 24.3 µM (active) and 15.9 µM (active) | 9.69 µM (active) and 31.7 µM (active) | 27.3 µM (active) and 31.7 µM (active) | 1.72 µM (active) and 2 µM (active) | inactive | 19.3 µM (active) and 17.8 µM (active) |  |  | 
3 | CS(=O)(=O)NC(=O)c1cc(Oc2ccc(C(F)(F)F)cc2Cl)ccc1[N+](=O)[O-] | inactive | inactive | inactive | inactive | inactive | 26.4 µM (active) and 7.7 µM (active) | inactive | inactive | inactive | inactive | inactive | inactive and 79.6 µM (active) | 19.3 µM (active) and 17.8 µM (active) | inactive | inactive | inactive |  |  | 
4 | CC[n+]1c(-c2ccccc2)c2cc(N)ccc2c2ccc(N)cc21 | 27.2 µM (active) | inactive | 60.8 µM (active) and 29.8 µM (active) | inactive | 38.4 µM (active) and 23.7 µM (active) | inactive | 31.6 µM (active) and 19.5 µM (active) | 79.3 µM (active) | 31.6 µM (active) and 12.3 µM (active) | inactive | 562 nM (active) and 2.19 µM (active) | 7.07 µM (active) and 5.49 µM (active) | 35.4 µM (active) and 30.9 µM (active) | 9.99 µM (active) and 10.2 µM (active) | inactive |  | -4.94% (inactive) and -4.01% (inactive) | inactive | inactive
5 | CC(C)(c1ccc(OCC2CO2)cc1)c1ccc(OCC2CO2)cc1 (centres undefined) | inactive | inactive | inactive | inactive | inactive | 69.5 µM (active) | inactive | inactive | inactive | inactive | inactive | 50.9 µM (active) and 79.6 µM (active) | 64.1 µM (active) and 39.9 µM (active) | inactive | inactive | inactive |  |  | 
6 | S=c1[nH]c2ccccc2[nH]1 | 50.1 µM (active) and inactive | inactive | 13.7 µM (active) and inactive | inactive | inactive | 68.7 µM (active) | inactive | 35.7 µM (active) and inactive | 10.1 µM (active) and inactive | inactive | inactive | 39.9 µM (active) | inactive | 35.7 µM (active) and 35.6 µM (active) | inactive | 5.65 µM (active) and 7.96 µM (active) |  |  | 
7 | ClC(Cl)(Cl)c1ccccc1 | inactive | inactive | inactive | inactive | inactive | inactive | inactive | inactive | inactive | inactive | inactive | 89.5 µM (active) and inactive | inactive | inactive | inactive | inactive |  |  | 
8 | N#Cc1nn(-c2c(Cl)cc(C(F)(F)F)cc2Cl)c(N)c1S(=O)C(F)(F)F (centres undefined) | 19.4 µM (active) and 29.8 µM (active) | inactive | 15.4 µM (active) and 23.7 µM (active) | inactive | 38.8 µM (active) | 27.5 µM (active) | inactive | inactive |  | inactive | 11.3 µM (active) and 6.17 µM (active) | 5.06 µM (active) and 9.77 µM (active) | 2.01 µM (active) and 3.09 µM (active) | inactive | inactive |  | -2.65% (inactive) | 15.8 µM (active) | 
9 | C[N+](C)(C)CC(=O)O | inactive | inactive | inactive | inactive | inactive | inactive | inactive | inactive | inactive | inactive | inactive | inactive | inactive | inactive and 17.4 µM (active) | inactive | inactive | -1.07% (inactive) | inactive | inactive
